Test results reported in PubChem BioAssay (NCI).
This is part of a sample that, as a whole, favours compounds with a hit. Of some 83,000 tested, about 20% had one in any assay.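 Note: values are percent growth. 100 is the growth of untreated cells, values between 100 and 0 indicate rising inhibition; between -100 and 0 indicates cell death.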 Calls of active or inactive are those of the source. Rule for the calls: active = growth percent below 10; inactive = the rest.

Assays:
Test in all cases: NCI-60 one-dose screen, 48 h (100 = growth as untreated, 0 = no growth, -100 = all killed)
Conditions in all cases: 10 µM unless noted
NCI-H23 lung = test system: NCI-H23 lung
NCI-H226 lung = test system: NCI-H226 lung
NCI-H322M lung = test system: NCI-H322M lung
HOP-62 NSCLC = test system: HOP-62 NSCLC
NCI-H460 lung = test system: NCI-H460 lung
HOP-92 NSCLC = test system: HOP-92 NSCLC
NCI-H522 lung = test system: NCI-H522 lung
A549/ATCC NSCLC = test system: A549/ATCC NSCLC
786-0 renal = test system: 786-0 renal
COLO 205 colon = test system: COLO 205 colon

Measured: growth

COc1cc2nc(-c3ccc(Cl)cc3)cc(OCCCN3CCOCC3)c2cc1OC
inactive: NCI-H23 lung 73.3% | NCI-H322M lung 57.4% | HOP-62 NSCLC 60.1% | NCI-H460 lung 21.6% | HOP-92 NSCLC 19.3% | NCI-H522 lung 21.6% | A549/ATCC NSCLC 29.9% | 786-0 renal 67.5% | COLO 205 colon 25.7%
active: NCI-H226 lung -7.3%

O=[N+]([O-])c1cc(Br)c2cccc3c2c1CC3
inactive: NCI-H23 lung 106% | NCI-H226 lung 103% | NCI-H322M lung 106% | HOP-62 NSCLC 118% | NCI-H460 lung 106% | HOP-92 NSCLC 97.1% | NCI-H522 lung 108% | A549/ATCC NSCLC 98.5% | 786-0 renal 96.5% | COLO 205 colon 118%

COc1cc2oc(-c3cccc(C(=O)Nc4ccccc4)c3)cc(=O)c2c(O)c1OC
inactive: NCI-H23 lung 86.9% | NCI-H226 lung 73.2% | NCI-H322M lung 66.4% | NCI-H460 lung 33.7% | NCI-H522 lung 91.3% | A549/ATCC NSCLC 60.3% | 786-0 renal 31.5% | COLO 205 colon 92.3%
active: HOP-62 NSCLC 8.89% | HOP-92 NSCLC 5.28%

COc1ccc(-c2nc3sccn3c2/C=C/C(=O)c2ccc3c(c2)OCO3)cc1
inactive: NCI-H23 lung 99.7% | NCI-H226 lung 84.7% | NCI-H322M lung 88.5% | HOP-62 NSCLC 97.5% | NCI-H460 lung 108% | HOP-92 NSCLC 82.8% | NCI-H522 lung 57.8% | A549/ATCC NSCLC 95% | 786-0 renal 96.8% | COLO 205 colon 211%

COC(=O)C1=C(C(=O)ON)[C@@H]2C=C[C@@]1([C@@H](Cc1ccccc1)Nc1ccccc1)O2
inactive: NCI-H23 lung 90.6% | NCI-H226 lung 105% | NCI-H322M lung 99.5% | HOP-62 NSCLC 102% | NCI-H460 lung 107% | HOP-92 NSCLC 63.1% | A549/ATCC NSCLC 92.9% | 786-0 renal 101%
active: NCI-H522 lung -74.7% | COLO 205 colon -67%

CC(=O)c1ccc(NS(=O)(=O)c2cccc(C(=O)Nc3ccc(Br)cc3)c2)cc1
inactive: NCI-H23 lung 36.4% [25 µM] | NCI-H226 lung 43% [25 µM] | NCI-H322M lung 89% [25 µM] | HOP-62 NSCLC 82% [25 µM] | NCI-H460 lung 75.7% [25 µM] | HOP-92 NSCLC 47.7% [25 µM] | NCI-H522 lung 46.4% [25 µM] | A549/ATCC NSCLC 61.9% [25 µM] | 786-0 renal 58.7% [25 µM] | COLO 205 colon 77.7% [25 µM]

COc1ccc2nc(-c3ccc(-c4noc(-c5cc(OC)c(OC)c(OC)c5)n4)cc3)[nH]c2c1
inactive: NCI-H23 lung 63.8% | NCI-H226 lung 86% | NCI-H322M lung 101% | HOP-62 NSCLC 76.8% | NCI-H460 lung 56.3% | HOP-92 NSCLC 76.2% | NCI-H522 lung 74.9% | A549/ATCC NSCLC 45.8% | 786-0 renal 77.8% | COLO 205 colon 78.4%

COc1cc2c(cc1OC)C(=O)/C(=C/c1cc(C)c(O)c(C)c1)S2
inactive: NCI-H23 lung 39.2% | NCI-H226 lung 55.7% | NCI-H322M lung 50.4% | HOP-62 NSCLC 39.4% | NCI-H460 lung 18.5% | HOP-92 NSCLC 88.6% | A549/ATCC NSCLC 36.9% | 786-0 renal 39.6% | COLO 205 colon 104%
active: NCI-H522 lung -7.24%

CNC(=O)c1cccc(Cn2nc(C)c(NC(=O)c3ccc(COc4ccc(C(F)(F)F)cc4C)cc3)c2C)c1
inactive: NCI-H23 lung 47.3% | NCI-H226 lung 44.6% | NCI-H322M lung 88% | HOP-62 NSCLC 46.3% | NCI-H460 lung 47.7% | HOP-92 NSCLC 80% | NCI-H522 lung 33% | A549/ATCC NSCLC 31.1% | 786-0 renal 54.8% | COLO 205 colon 42.7%

O=C(Nc1cccc(C2=NCCN2)c1)c1ccc(-c2ccc(C(=O)Nc3cccc(C4=NCCN4)c3)cc2)cc1
inactive: NCI-H23 lung 73% | NCI-H226 lung 84% | NCI-H322M lung 93.8% | HOP-62 NSCLC 113% | NCI-H460 lung 37.8% | HOP-92 NSCLC 90.9% | NCI-H522 lung 60.5% | A549/ATCC NSCLC 74.9% | 786-0 renal 86.2% | COLO 205 colon 43.9%

O=C(CCN1CCCC1)Nc1ccc2c(NCCCCc3ccccc3)c3ccccc3nc2c1
active: NCI-H23 lung -57.9% | NCI-H322M lung -24.8% | HOP-62 NSCLC -46.6% | NCI-H460 lung -69% | HOP-92 NSCLC -2.02% | NCI-H522 lung -38.7% | A549/ATCC NSCLC -45.5% | COLO 205 colon -47.1%
inactive: NCI-H226 lung 63.1% | 786-0 renal 15%

COc1cc2c(c(O)c1Br)C(=O)c1c(O)cc(C[C@H](C)O)cc1[C@H]2[C@H]1c2cc(C[C@H](C)O)cc(O)c2C(=O)c2c1cc(OC)c(Br)c2O
active: NCI-H23 lung 6.19% | NCI-H460 lung 0.308% | HOP-92 NSCLC -21.3% | NCI-H522 lung 2.22% | COLO 205 colon -35.3%
inactive: NCI-H226 lung 14.3% | NCI-H322M lung 17.2% | HOP-62 NSCLC 16.5% | A549/ATCC NSCLC 11.1% | 786-0 renal 10.4%

COc1ccc(C(=O)NNc2nc(Cl)nc(N3CCN(C(c4ccccc4)c4ccccc4)CC3)n2)cc1
inactive: NCI-H226 lung 90.1% | NCI-H322M lung 57.6% | HOP-62 NSCLC 86.5% | NCI-H460 lung 101% | HOP-92 NSCLC 74% | A549/ATCC NSCLC 92.6% | 786-0 renal 69.1% | COLO 205 colon 60.5%
active: NCI-H23 lung 3.63% | NCI-H522 lung -33%

Cc1nn(-c2ccccc2)c(Oc2c(Cl)cccc2Cl)c1/C=N/N=c1\sc2ccccc2n1C
inactive: NCI-H23 lung 72.5% | NCI-H226 lung 53.3% | NCI-H322M lung 82.2% | HOP-62 NSCLC 83.6% | NCI-H460 lung 17.4% | HOP-92 NSCLC 60.3% | NCI-H522 lung 65.5% | A549/ATCC NSCLC 47.5% | 786-0 renal 50.8% | COLO 205 colon 40.8%

CCOC(=O)CSc1nc2ccccc2c(=O)n1Cc1ccc(S(N)(=O)=O)cc1
inactive: NCI-H23 lung 98% | NCI-H226 lung 100% | NCI-H322M lung 99.7% | HOP-62 NSCLC 95.5% | NCI-H460 lung 101% | HOP-92 NSCLC 94.6% | NCI-H522 lung 91.3% | A549/ATCC NSCLC 98% | 786-0 renal 104% | COLO 205 colon 106%

COc1cc(/C=C\c2cc(/C=C\c3ccc(O)c(OC)c3)n(C(=O)COc3ccccc3)n2)ccc1O
active: NCI-H23 lung 1.6% | NCI-H226 lung 9.96% | HOP-62 NSCLC 8.39% | NCI-H460 lung 7.6% | NCI-H522 lung -39.3% | A549/ATCC NSCLC 8.68% | 786-0 renal 1.27%
inactive: NCI-H322M lung 30.8% | HOP-92 NSCLC 14.4% | COLO 205 colon 79.3%

O=C1C=CC(=O)N1c1cccc(Cl)c1
inactive: NCI-H23 lung 103% | NCI-H226 lung 107% | NCI-H322M lung 121% | HOP-62 NSCLC 101% | NCI-H460 lung 111% | HOP-92 NSCLC 76% | NCI-H522 lung 69.9% | A549/ATCC NSCLC 93% | 786-0 renal 105%
active: COLO 205 colon -6.46%

COc1ccc(/C=C/c2nc(Nc3ccc(S(=O)(=O)Nc4nc(C)cc(C)n4)cc3)c3ccccc3n2)cc1
inactive: NCI-H23 lung 78.1% | NCI-H226 lung 68.9% | NCI-H322M lung 29% | HOP-62 NSCLC 75.6% | NCI-H460 lung 63% | HOP-92 NSCLC 66.4% | NCI-H522 lung 68.5% | A549/ATCC NSCLC 42.2% | 786-0 renal 78.8% | COLO 205 colon 59.8%

O=C1OC(Cc2ccccc2)C1c1ccccc1 (stereo not given)
inactive: NCI-H23 lung 106% | NCI-H226 lung 102% | NCI-H322M lung 110% | HOP-62 NSCLC 104% | NCI-H460 lung 107% | HOP-92 NSCLC 104% | NCI-H522 lung 89.7% | A549/ATCC NSCLC 95.9% | 786-0 renal 102% | COLO 205 colon 109%

c1ccc2c(-c3nccs3)c[nH]c2c1
inactive: NCI-H23 lung 96.2% | NCI-H226 lung 97% | NCI-H322M lung 98% | HOP-62 NSCLC 99.2% | NCI-H460 lung 105% | HOP-92 NSCLC 89.7% | NCI-H522 lung 92.2% | A549/ATCC NSCLC 100% | 786-0 renal 88.8% | COLO 205 colon 119%

CCCCCN1C=C/C(=C\C(=O)n2ccc3ccccc32)c2ccccc21
inactive: NCI-H23 lung 77% | NCI-H226 lung 70.3% | NCI-H322M lung 87.7% | HOP-62 NSCLC 81.9% | NCI-H460 lung 91% | HOP-92 NSCLC 83.3% | NCI-H522 lung 77% | A549/ATCC NSCLC 89.4% | 786-0 renal 94.8% | COLO 205 colon 89.4%

Cc1nn(-c2ccccc2)c(Cl)c1/C=C/C(=O)c1ccc(F)cc1
inactive: NCI-H23 lung 94.6% | NCI-H226 lung 85.8% | NCI-H322M lung 91.2% | HOP-62 NSCLC 89.5% | NCI-H460 lung 98% | HOP-92 NSCLC 88.1% | NCI-H522 lung 69.4% | A549/ATCC NSCLC 83.8% | 786-0 renal 12.6% | COLO 205 colon 105%

Cc1ccc(NC(=O)c2cc(-c3nc4ccccc4s3)c(=O)n(NS(=O)(=O)c3ccc(Cl)cc3)c2N)cc1
inactive: NCI-H23 lung 102% | NCI-H226 lung 80.6% | NCI-H322M lung 97.8% | HOP-62 NSCLC 106% | NCI-H460 lung 105% | HOP-92 NSCLC 103% | NCI-H522 lung 94.4% | A549/ATCC NSCLC 100% | 786-0 renal 101% | COLO 205 colon 114%

COc1ccc(C(=O)Nc2cccc(C3CCc4c(cc(OC)c(OC)c4OC)O3)c2)cc1 (stereo not given)
inactive: NCI-H23 lung 58.9% | NCI-H226 lung 30.1% | NCI-H322M lung 75.9% | HOP-62 NSCLC 39.8% | NCI-H460 lung 25.7% | HOP-92 NSCLC 61.3% | NCI-H522 lung 42.7% | A549/ATCC NSCLC 43.4% | 786-0 renal 68.7% | COLO 205 colon 67.9%

CC1(C)NCCC[C@]2(C)[C@H]3CC(=O)[C@H]4[C@@H]5C[C@](C)(CO)CC[C@]5(C)CC[C@@]4(C)[C@]3(C)CC[C@@H]12
inactive: NCI-H23 lung 104% | NCI-H226 lung 97.9% | NCI-H322M lung 98.2% | HOP-62 NSCLC 92.4% | NCI-H460 lung 99.6% | HOP-92 NSCLC 84% | NCI-H522 lung 101% | A549/ATCC NSCLC 92% | 786-0 renal 94% | COLO 205 colon 94.2%

COc1cc2c(=O)n(CCCN(C)C)c3c4cc5c(cc4ccc3c2cc1OC)OCO5
inactive: NCI-H23 lung 58.6% | NCI-H226 lung 52.8% | NCI-H322M lung 61.6% | HOP-62 NSCLC 38% | NCI-H460 lung 18.2% | HOP-92 NSCLC 67.7% | NCI-H522 lung 53.9% | A549/ATCC NSCLC 41.8% | 786-0 renal 62.8% | COLO 205 colon 49%
